# From PubChem BioAssay
# A selection: hits, their analogues and other compounds. The true share with any hit is near 2.2%.
# VLA-4 inh: inhibition in human VLA-4 binding assay, primary screen, VLA-4 allosteric modulator project, MLPCN library, flow cytometry, VLA-4 expressing cells; Integrin alpha-4 (Homo sapiens), P13612; ligand binding flow cytometry; inhibition, % (about 7 µM as worked out from the volumes in the protocol); actives 0.2% (n = 330,000); in the data active means inhibition above about 50%
# MEX-5 binding: MEX-5 zinc finger RNA-binding disruptors – biochemical, C. elegans, fluorescence polarization, MLPCN library, primary screen; activity score (negative = inhibition of binding), % at 10 µM; Zinc finger protein mex-5 (Caenorhabditis elegans), Q9XUB2; actives 0.38% (n = 300,000); MEX-5/FITC-TCR2 RNA binding; stronger effect = lower value;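 active means inhibition past about -25% in most replicates, and total fluorescence under double the plate's negative control median, limit read from the data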;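 further: 0% = DMSO and -100% = 5 µM competing unlabeled TCR2 RNA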
# Target sequence (Q9XUB2 whole entry, looked up): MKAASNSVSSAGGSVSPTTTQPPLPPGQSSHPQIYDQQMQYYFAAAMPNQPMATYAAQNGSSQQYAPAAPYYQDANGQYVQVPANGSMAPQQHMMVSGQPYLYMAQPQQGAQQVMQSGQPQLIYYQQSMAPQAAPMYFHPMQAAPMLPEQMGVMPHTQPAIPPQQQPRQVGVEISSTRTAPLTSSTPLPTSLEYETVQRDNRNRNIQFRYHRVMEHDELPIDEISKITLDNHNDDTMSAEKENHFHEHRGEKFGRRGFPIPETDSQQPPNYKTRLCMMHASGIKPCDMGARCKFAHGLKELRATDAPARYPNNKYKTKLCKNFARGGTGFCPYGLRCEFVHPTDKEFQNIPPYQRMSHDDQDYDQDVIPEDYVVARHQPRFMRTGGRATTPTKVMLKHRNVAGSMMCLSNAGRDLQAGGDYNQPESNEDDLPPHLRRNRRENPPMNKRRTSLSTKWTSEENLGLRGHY
# Exocytosis inh: LAMP-1 surface exposure blockers, TALL-104 cells – cell-based, flow cytometry, MLPCN library, primary screen. actives 0.66% (n = 360,000). inhibition, % at 10 µM. AID 651702, 2012. TALL-104 LAMP-1 surface exposure; cells stimulated with thapsigargin and PMA;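 active means inhibition above about 55%, limit read from the data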
# JMJD2C inh: inhibitors of GASC-1 histone demethylase, primary screen, biochemical, fluorescence, DELFIA europium; Lysine-specific demethylase 4C (Homo sapiens), Q9H3R0; AID 2099, 2009; GST-JMJD2C(1-420) H3K9me3 demethylation; inhibition, % at 2.35 µM; actives 0.069% (n = 330,000);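 active means more than half of a compound's replicate wells show inhibition beyond 50%, single wells judged on their own value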;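 further: signal counts dimethyl H3K9 product captured on neutravidin plate; 0% = median of DMSO wells and 100% = 0.3 times that DMSO median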
# m5-HT2A agonist: mouse Htr2a agonists via beta-arrestin recruitment, primary screen, cell-based, luminescence; activation, % at 7.6 µM; AID 624169, 2012; 5-hydroxytryptamine receptor 2A (Mus musculus), P35363; CHO-K1 mHTR2A beta-arrestin complementation; percent of 30 µM serotonin response; actives 0.66% (n = 360,000);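 active means activation above a run cutoff, the mean activation of all tested compounds plus 3 SD, cut at about 14% in these data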;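 further: 0% = plate median of compound wells and 100% = 30 µM serotonin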
# V-ATPase pHluor: regulators of yeast V-ATPase proton pumping, primary screen, pHLuorin cytosolic pH fluorescence; S. cerevisiae; response, % at 10 µM; actives 0.37% (n = 350,000); in the data active means response mostly above about 7.3%, no sharp cut-off; inactive means mostly below about 5.4%; further: actives read high
# Granule exo CP1: inhibitors of lytic granule exocytosis, confirmation, TALL-104 cells, flow cytometry, Cherry Pick01; shares compounds with Exocytosis inh; inhibition, % at 10 µM; LAMP-1 externalization; stimulated with PMA plus thapsigargin; actives 11% (n = 1,500); in the data active means inhibition above about 60%;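 further: 0% = stimulated vehicle wells and 100% = unstimulated wells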
# An asterisk follows results filed as active; ? = inconclusive; nt = not tested or not shown.
SMILES,VLA-4 inh,MEX-5 binding,Exocytosis inh,JMJD2C inh,m5-HT2A agonist,V-ATPase pHluor,Granule exo CP1
CCCCOC(=O)CSc1nc2ccccc2o1,7,0,-2,1,2,1,nt
Cc1ccc(/C=C\c2nccc3c2[nH]c2ccccc23)cc1,-12,1,75*,-13,-7,-2,4
COc1ccc(NC(=O)Nc2c(O)ccc3ccccc23)cc1,-11,-1,87*,2,-1,0,-4
CC(=O)N1CC=C2C(C#N)=C(N)C(C#N)(C#N)[C@H](c3ccoc3)[C@H]2C1,2,-20,1,-1,6,1,nt
CC(C)(C)c1cc(CP(=O)(c2ccccc2)c2ccccc2)cc(C(C)(C)C)c1O,7,-1,57*,4,1,0,-12
O=[N+]([O-])c1c(O)c(Cl)cc(Cl)c1Cl (tested in a mixture with another compound),nt,nt,-4,nt,5,-2,nt
CC1(OC(=O)c2cccs2)C(=O)C=C2C=C(C3CC3)OC=C2C1=O (stereo not given),20,-20,8,0,9,2,nt
CCOC(=O)N1CCN(C(=O)c2ccccc2N(Cc2ccccc2)S(=O)(=O)c2ccccc2)CC1,12,-2,79*,7,-8,5,-3
COc1cc2c(cc1OC)C(C)N(C(=O)Cn1ncc3c1-c1cc(C)ccc1OC3)CC2 (stereo not given),5,0,3,3,2,3,nt
CCOC(=O)c1c(NC(C)=O)sc2c(OCC(O)CN(CC)CC)c(Br)ccc12 (stereo not given),-3,-1,68*,-6,-3,2,71*
CC(=O)Nc1ccc(S(=O)(=O)NCCc2c[nH]c3ccc(C)cc23)cc1,9,-1,5,-12,-4,10,nt
CCN(CC)C(=O)CSc1nc2cccnc2n1-c1ccccc1OC,11,-3,0,7,5,0,nt
CCOC(=O)C1CCN(CC(O)COC(CC)c2ccccc2)CC1 (stereo not given),19,2,-3,16,4,2,nt
CCCCNCCCCOc1ccccc1,16,-1,3,-8,-2,0,nt
CCCn1c(Cc2ccccc2)n[nH]c1=S,-9,2,-3,4,0,3,nt
O=C(C1=C[C@@H](c2coc3ccccc3c2=O)C[C@@H](OCCCCO)O1)N1CCOCC1,-2,-1,66*,2,-3,2,-14
COc1ccc(Cl)cc1N(C(=O)c1ccco1)C(C(=O)NC1CCCC1)c1ccco1 (stereo not given),-7,-1,64*,-3,-6,0,-15
COc1ccc2oc(=O)cc(CN(C)Cc3ccccc3)c2c1,18,-3,72*,-7,11,7,0
CCOC(=O)C1CCCN(c2c(NCCc3ccc(Cl)cc3)c(=O)c2=O)C1 (stereo not given),-15,1,-5,-3,7,3,nt
Cc1cc2oc(=O)cc(CN(C)Cc3ccccc3F)c2cc1Cl,1,-2,28,1,2,-1,nt
C[C@H](O)[C@@H]1CN2CCc3c([nH]c4ccc(-c5ccc6c(c5)OCO6)cc34)[C@@H]2C[C@@H]1N(C)C(=O)Nc1ccc(F)cc1,nt,nt,65*,nt,-11,-2,1
CCn1nc(C)cc1C(=O)NC1CCCc2c1cnn2-c1ccc(C)c(C)c1 (stereo not given),10,-1,60*,-5,2,-1,-12
O=C(NC1CCCCC1)C(c1ccc(C(F)(F)F)cc1)n1c(=O)c(-c2cc3ccccc3[nH]2)nc2ccccc21 (stereo not given),nt,nt,-7,nt,-3,nt,nt
O=c1ccc2cc3c4c(c2o1)CCCN4CCC3,-28,?,1,5,3,9,nt
O=C(CCCc1ccccc1)Nc1cccc([N+](=O)[O-])c1,2,-1,57*,5,-3,1,-13
SMILES,VLA-4 inh,MEX-5 binding,Exocytosis inh,JMJD2C inh,m5-HT2A agonist,V-ATPase pHluor,Granule exo CP1
O=C(Nc1cc(S(=O)(=O)N2CCOCC2)ccc1OCC(F)(F)F)C1=COCCO1,2,0,-3,-16,1,-4,nt
COc1ccc(CCN=C(C)c2cc(C)c(C)cc2O)cc1OC,-13,0,16,13,5,2,nt
CCOc1cccc2sc(N(CCN(C)C)C(=O)c3cc4ccccc4cc3OC)nc12,7,1,59*,23,-15,-6,15
CC(N=C1NS(=O)(=O)c2ccccc21)C(=O)NCc1ccc(F)cc1 (stereo not given),2,nt,-16,1,-6,1,nt
Cc1cc(C)c2nc(C)cc(N/N=C/c3ccc(O)cc3)c2c1,-12,0,87*,-3,-7,1,101*
CCCCCCCNC(=O)C1(CC2CC(c3ccc(Cl)cc3)=NO2)CCN(C(=O)CCCCCBr)CC1 (stereo not given),9,3,0,6,-1,-2,nt
CC(C)(C)C(=O)NCC12C=CC(O1)C1C(=O)N(c3ccccc3)C(=O)C12 (stereo not given),8,0,64*,7,-4,-2,1
Fc1ccccc1CNc1nc(-c2cccnc2)nc2ccccc12,-3,-6,81*,7,-14,0,-10
COc1cc2oc(=O)cc(CN3CCN(c4ccccc4F)CC3)c2cc1Cl,nt,nt,-1,nt,1,nt,nt
Cc1cccc(C)c1NC(=O)CN(C)C(=O)c1cc([N+](=O)[O-])ccc1N1CCOCC1,13,-1,-2,21,2,0,nt
COc1ccccc1CNC(=O)CN1C(=O)NC2(CCCc3ccccc32)C1=O (stereo not given),-6,nt,1,12,-3,2,nt
Cc1ccc(Br)cc1S(=O)(=O)N1CCN(c2ccccc2)CC1,-1,4,66*,-5,-3,-1,-1
CC(=O)NS(=O)(=O)c1ccc(N=c2ssc3c2-c2cc(C)c(C)cc2NC3(C)C)cc1,3,-3,0,30,1,2,nt
COc1ccc(C(=O)C2CCCN(S(=O)(=O)N(C)C)C2)c(C)c1 (stereo not given),-8,0,2,11,-2,0,nt
